An excerpt weighted towards active compounds, which were near 5.9% of everything screened.
PRMT1 FP inh: blocks human protein arginine methyltransferase 1 | Q99873 | recombinant PRMT1, activity-based probe fluorescence polarization | inhibition, % at 2.79 µM | 370,000 tested, 1.3% active | AID 652257;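 active = inhibition above about 21% made by adding two undisclosed values, limit read from the data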
LANA-H2A inh: blocks KSHV LANA binding to histone H2A/H2B. 320,000 tested, 0.6% active. cell-free LANA-H2A/H2B peptide, fluorescence polarization. Q9QR71. inhibition, % (concentration not given with the values); in the data active = inhibition mostly above about 10%, no sharp cut-off; inactive = mostly below about 6.7%
Rtt109 Vps75: inhibitors of Candida albicans Rtt109/Vps75 histone acetyltransferase; inhibition, % at 34.9 µM; Q5AAJ8; purified Rtt109/Vps75, ThioGlo CoA-SH fluorescence, 4 h; AID 540336; 330,000 tested, 0.16% active;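 active = inhibition of at least 50% in every replicate; inconclusive = best replicate reaches 50% inhibition but some replicates fall short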
Target sequence (Q5AAJ8 whole entry, looked up): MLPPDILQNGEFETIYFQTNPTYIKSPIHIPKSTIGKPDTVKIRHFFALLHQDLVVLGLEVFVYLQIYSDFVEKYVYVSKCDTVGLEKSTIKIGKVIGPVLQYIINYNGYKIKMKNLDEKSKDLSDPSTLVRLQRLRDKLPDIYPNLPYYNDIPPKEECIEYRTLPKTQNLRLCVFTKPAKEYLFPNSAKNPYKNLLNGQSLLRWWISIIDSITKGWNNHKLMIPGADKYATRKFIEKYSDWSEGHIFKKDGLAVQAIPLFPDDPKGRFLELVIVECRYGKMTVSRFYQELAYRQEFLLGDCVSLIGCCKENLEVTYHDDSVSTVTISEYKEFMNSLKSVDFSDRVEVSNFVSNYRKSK
ALR H2O2 inh: inhibitors of human sulfhydryl oxidase ALR | P55789 | purified ALR, DTT oxidation, H2O2 HRP-luminol luminescence | inhibition, % (test concentration not listed) | 290,000 tested, 3.8% active | AID 485317;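 active = mean replicate inhibition above about 79%, with every replicate also reaching it, limit read from the data; inconclusive = only one of the two criteria met; inactive = mean below limit and not every replicate reaching it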
Target sequence (P55789 whole entry, looked up): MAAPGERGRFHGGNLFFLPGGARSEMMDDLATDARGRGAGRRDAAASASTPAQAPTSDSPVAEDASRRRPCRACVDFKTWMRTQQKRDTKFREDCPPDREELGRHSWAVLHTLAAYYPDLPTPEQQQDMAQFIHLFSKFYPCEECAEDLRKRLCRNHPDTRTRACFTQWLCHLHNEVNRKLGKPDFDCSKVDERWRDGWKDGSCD
rCAG binder: molecules binding r(CAG) RNA repeats; r(CAG) RNA repeat, TO-PRO-1 dye displacement fluorescence; inhibition, % at 3 µM; 370,000 tested, 1.3% active; AID 651821;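 active = inhibition above the plate cutoff, the mean of all test compounds on that plate plus 3 SD, cut at about 35% in these data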;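 note: higher means more dye released from RNA so lower well fluorescence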
ABHD5 PLIN5 PPI: ABHD5-PLIN5 protein interaction inhibition; Q00G26+Q8WTS1; Split G. princeps luciferase complementation, luminescence, 4 h; inhibition, % at 4 µM; 360,000 tested, 0.78% active; AID 602281;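 active = inhibition above the mean inhibition across every tested compound plus 3 SD, cut at about 22% in these data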
rCAG bind conf: r(CAG) RNA repeat binding, confirmation; shares compounds with rCAG binder; TO-PRO-1 dye displacement fluorescence; inhibition, % at 3 µM; 4,300 tested, 70% active; AID 652065;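 active = inhibition above a per-plate cutoff, the mean inhibition of sample wells plus 3 SD, cut at about 35% in these data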;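 note: loss of TO-PRO-1 fluorescence as compound displaces dye from 1x1 AA loop RNA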
dCAG dye counter: disrupts DNA CAG TO-PRO-1 complex, flagging rCAG hits; inhibition, % at 3 µM; shares compounds with rCAG binder; 4,300 tested, 94% active; d(CAG) DNA oligo TO-PRO-1 dye displacement, fluorescence;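 active = inhibition above its plate's cutoff, the mean test-well inhibition plus 3 SD, cut at about 4.8% in these data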;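 note: hits displace the dye from DNA and so lower well fluorescence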
DNA CAG DR: disrupts DNA CAG TO-PRO-1 complex in dose response; shares compounds with rCAG binder; DNA CAG/GTC duplex TO-PRO-1 dye displacement fluorescence; IC50, µM; 250 tested, 20% active; AID 686960; in the data active = IC50 below about 10 µM
Hits are given with their value; n = inactive; u = inconclusive; x = not tested or not shown.

SMILES	PRMT1 FP inh	LANA-H2A inh	Rtt109 Vps75	ALR H2O2 inh	rCAG binder	ABHD5 PLIN5 PPI	rCAG bind conf	dCAG dye counter	others
O=C(/C=C/c1ccc(Br)cc1)Nc1ccc(S(=O)(=O)Nc2ncccn2)cc1	n	n	n	x	38	n	n	5.9
Cc1oc2cc3oc(=O)c(CC(=O)O)c(C)c3cc2c1-c1ccccc1	n	n	n	n	47	n	39	11
NC(=O)c1c(NC(=O)COC(=O)c2ccc(O)c(Cl)c2)sc2c1CCCC2	n	n	n	n	39	n	43	15
CCCCNC(=O)C1(C)CCN1C(=O)c1ccc2ccccc2n1 (stereo not drawn)	n	x	x	x	n	n	x	x
Cc1ccc(S(=O)(=O)c2c(N)n(NC(=O)c3ccccc3C)c3nc4ccccc4nc23)cc1	n	n	n	n	36	n	36	13
COc1ccc(C(=O)NCc2ccc(N3CCN(C)CC3)cc2)cc1	n	n	n	x	n	n	x	x
COc1cc(/C=C2\C(=O)N(c3ccc(NC(C)=O)cc3)N=C2c2ccccc2)ccc1O	n	n	n	94.7	82.8	n	70.1	31.3	DNA CAG DR=n
O=C(NNS(=O)(=O)c1cccc(Cl)c1)c1cc(-c2ccc(F)cc2)nc2ccccc12	n	n	n	n	44	n	44	15
C=CCOc1ccc(/C=C2\SC(=S)N(NS(=O)(=O)c3ccc(C)cc3)C2=O)cc1	n	n	u	n	80	n	84	53
CCOC(=O)C1=CCN(S(=O)(=O)c2ccc(Br)cc2)C1c1ccc(F)cc1 (stereo not drawn)	n	x	x	x	n	x	x	x
CC(=O)CC[C@@H]1CC[C@]2(CCCN(C(=O)C3CCCC3)C2)O1	n	x	x	x	n	x	x	x
CCOC(=O)c1cc(C#N)c(SC)nc1C	n	n	n	n	n	n	x	x
Cc1c(C)c2c(OCC(=O)N[C@@H](Cc3ccccc3)C(=O)O)cc3c(c2oc1=O)CCC(C)(C)O3	n	n	n	n	45	n	48	13
S=c1[nH]nc(-c2ccco2)n1/N=C/c1ccc(Cl)cc1Cl	22	n	n	n	35	n	64	19
C=CCOC(=O)N[C@H](c1cccc(OC)c1)[C@H](C)/C=C/CC(=O)OC	n	x	x	x	n	x	x	x
O=C1c2ccccc2C(c2nnnn2Cc2ccccc2)N1CCc1ccc(O)cc1 (stereo not drawn)	n	x	x	x	n	n	x	x
Cc1ccc(NC(=O)Nc2nnc(-c3ccncc3)s2)cc1C	n	n	n	n	60	n	49	17
O=C(N/N=C/c1cccs1)c1cc(-c2ccc3ccccc3c2)n[nH]1	n	n	n	n	n	n	x	x
COc1ccc2[nH]c(C)c(-c3csc(N)n3)c2c1	n	n	n	99	37	n	n	11
COCc1ccc(C(=O)N2CCCC(CNC(=O)c3ccc(F)cc3)C2)o1 (stereo not drawn)	n	n	n	n	n	n	x	x
CCn1c(SCc2ccccc2Cl)nnc1-c1ccccc1OC	n	x	x	x	n	x	x	x
NC1=NC(=O)/C(=C\c2ccc(-c3ccc(Cl)cc3)o2)S1	n	n	n	n	48	n	n	8.6
Fc1cccc2sc(Nc3nc4c(F)cccc4s3)nc12	n	n	n	n	58	n	60	24
COc1ccc(-c2cc(=O)oc3c(C)c(OCC(=O)N[C@@H](Cc4ccc(O)cc4)C(=O)O)ccc23)cc1	n	n	n	n	47	n	46	13
COc1ccc(C(=O)Oc2coc(CSc3nnc(NC(=O)c4cccs4)s3)cc2=O)cc1	n	n	n	n	35	n	52	16
SMILES	PRMT1 FP inh	LANA-H2A inh	Rtt109 Vps75	ALR H2O2 inh	rCAG binder	ABHD5 PLIN5 PPI	rCAG bind conf	dCAG dye counter	others
O=C(O)c1ccccc1NC(=O)c1cc(-c2ccccc2)nc2ccccc12	n	n	n	98	56	n	62	22
COc1ccccc1Cc1c(-c2cccc(Cl)c2)nc2ccc(Br)cn12	n	x	x	x	38	n	n	n
CCOC(=O)Cc1c(C)nc2c(-c3cccc(Br)c3)c[nH]n2c1=O	n	n	n	n	72.0	n	46.6	15.4
O=C(NC1CCN(Cc2ccccc2)CC1)c1cccc(S(=O)(=O)Nc2cc(C(F)(F)F)ccc2Cl)c1	n	n	n	n	63.5	n	54.8	17.0
COc1cccc(C(=O)/C=C/Nc2ccc(S(=O)(=O)Nc3cc(OC)nc(OC)n3)cc2)c1	n	n	n	n	45	n	54	19
CCc1sc(C(=O)N2CCN(c3ccc(F)cc3)CC2)cc1C	n	n	n	n	n	n	x	x
CCCCN1C(=N)N([C@@H](CCC)CN2CCC[C@H]2CN2C(N)=NC[C@@H]2Cc2ccccc2)C[C@H]1Cc1ccccc1	n	n	u	n	n	n	x	x
CCCc1nn2c(=O)cc(CSCC(=O)Nc3ccc(C)cc3)nc2s1	n	n	n	n	n	n	x	x
O=C1CC(N2CCSCC2)C(=O)N1c1ccccc1 (stereo not drawn)	n	n	n	n	n	n	x	x
COC1=C/C(=C/c2c(N)n3nc(-c4ccc(C)cc4)sc3nc2=O)C=CC1=O	n	x	n	x	63	n	59	19
NC(=O)c1oc2ccccc2c1NC(=O)CN1CCCCC1	n	n	n	n	n	n	x	x
Cc1ccc(SCC(=O)N2CCOCC2)cc1	n	n	n	n	40.4	n	n	n
Cn1c(=O)c2c(ncn2Cc2ccc(O)c([N+](=O)[O-])c2)n(C)c1=O	n	x	x	x	n	x	x	x
COc1ccc(NC(=O)Cc2ccccc2)cn1	n	n	n	n	n	n	x	x
Cc1c(Cc2ccccc2)c(=O)oc2cc(OCc3nn[nH]n3)ccc12	n	n	n	98	38	n	36	9.1
CC(C)c1ccc(C2c3[nH]c4ccccc4c3C[C@H]3C(=O)N(c4ccccc4C(=O)N4CCC[C@H]4C(=O)O)C(=O)N23)cc1 (stereo partly drawn)	n	n	n	98.1	46.2	n	70.2	27.4	DNA CAG DR=n
O=C1Nc2ccc3sc4ccccc4c3c2C1=O	n	n	n	n	36	n	n	14
COc1ccccc1N1CCN(C2CCCN(C(=O)c3cccc(-c4ccco4)c3)C2)CC1 (stereo not drawn)	n	n	n	n	n	n	x	x

Bioassay records as filed in PubChem BioAssay.
